Data published in PubChem BioAssay (Tox21).
Where “and” joins values, the source holds several entries; their conditions need not be identical. Equal entries are not always repeated. Inconclusive results are not listed. Calls of active or inactive are those of the source. Unless noted, calls follow the shape of the dose curve; as a rule, active = well fitted curve in the direction sought with a large enough effect in the repeat runs; inconclusive = weak or mixed curves; inactive = no such curve, though single readings can be large; an effect the other way counts as inactive or inconclusive.

How the values were obtained:
[1] = qHTS assay to identify small molecule agonists of the hypoxia (HIF-1) signaling pathway - cell viability counter screen (AID 1224844; calls by dose curve; also: nearly all actives have a fitted effect of over 50% in size; also: potency is read from the fitted curve at half-maximal effect)
Procedure, shortened: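 HRE-bla ME-180; 0.5% dFBS; cpd 17 h, 37C, 5% CO2; CellTiter-Glo lum., 30 min RT, post-FRET read, same wells.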

[2] = qHTS assay to identify small molecule agonists of H2AX - cell viability counter screen (AID 1224847; calls by dose curve; also: nearly all actives have a fitted effect of over 30% in size; also: potency is read from the fitted curve at half-maximal effect)
Procedure, shortened: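 For this counter screen, overnight-attached CHO-K1 cells received test compounds (15 concentrations, 0.76% DMSO final); 3 hr later at 37C, CellTiter-Glo reagent was added and luminescence recorded after 30 min at room temperature.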

[3] = qHTS RealTime-Glo MT Cell Viability Assay in HEK293 cells - 32 hour (AID 1224868); also: nearly all actives have a fitted effect of over 50% in size; also: potency is read from the fitted curve at half-maximal effect
Procedure, shortened: (§1)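 HEK293 cells seeded with NanoLuc/prosubstrate reagent, rested 5 h at 37 C, then dosed and kept at 37 C up to 40 h. Nonlytic real-time luminescence from viable cells read at 0, 8, 16, 24, 32 and 40 h.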

[4] = A CellTox Green Cytotoxicity Assay to monitor cytotoxicity in HEK293 cells - 0 hour (AID 1224869); also: nearly all actives have a fitted effect of over 50% in size; also: potency is read from the fitted curve at half-maximal effect
Procedure, shortened: (§2)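 Tox21 screen in HEK293: membrane-impermeant cyanine dye fluoresces on binding dead-cell DNA; compound pinned 5 h post-seeding, plates held at 37 C, signal read repeatedly through 40 h.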

[5] = A CellTox Green Cytotoxicity Assay to monitor cytotoxicity in HEK293 cells - 40 hour (AID 1224871); also: nearly all actives have a fitted effect of over 45% in size; also: potency is read from the fitted curve at half-maximal effect
Procedure, shortened: as §2

[6] = qHTS RealTime-Glo MT Cell Viability Assay in HepG2 cells - 8 hour (AID 1224873); also: nearly all actives have a fitted effect of over 55% in size
Procedure, shortened: (§3)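 HepG2 cells (600/well) mixed with RealTime-Glo MT reagent, settled 5 h at 37 C/5% CO2 before compound addition. Nonlytic NanoLuc luminescence from viable-cell prosubstrate reduction read repeatedly during 40 h treatment at 37 C.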

[7] = qHTS RealTime-Glo MT Cell Viability Assay in HEK293 cells - 40 hour (AID 1224874); conditions: RealTime-Glo luminescence; max response: hits give low values; also: nearly all actives have a fitted effect of over 50% in size; also: potency is read from the fitted curve at half-maximal effect
Procedure, shortened: (§4)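 HEK293 + NanoLuc + prosubstrate, 600 cells/well; 5 h, 37 C/5% CO2; compound 23 nL in DMSO by pintool; 37 C; luminescence read at 0, 8, 16, 24, 32 and 40 h time points.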

[8] = A CellTox Green Cytotoxicity Assay to monitor cytotoxicity in HepG2 cells - 16 hour (AID 1224876); also: nearly all actives have a fitted effect of over 45% in size; also: potency is read from the fitted curve at half-maximal effect
Procedure, shortened: (§5)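 Measurements at 0, 8, 16, 24, 32 and 40 h of treatment captured CellTox Green fluorescence in HepG2 cells that had been co-plated with reagent and preincubated 5 h at 37 C/5% CO2.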

[9] = qHTS RealTime-Glo MT Cell Viability Assay in HepG2 cells - 32 hour (AID 1224877); also: nearly all actives have a fitted effect of over 55% in size
Procedure, shortened: (§6)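 HepG2 cells (600/well) were dispensed with RealTime-Glo reagents, incubated 5 h at 37 °C, then treated with compounds in DMSO for up to 40 h. Nonlytic NanoLuc luminescence reflecting viable cells was read at each stated time point.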

[10] = A CellTox Green Cytotoxicity Assay to monitor cytotoxicity in HepG2 cells - 24 hour (AID 1224878); also: nearly all actives have a fitted effect of over 45% in size; also: potency is read from the fitted curve at half-maximal effect
Procedure, shortened: as §5

[11] = A CellTox Green Cytotoxicity Assay to monitor cytotoxicity in HepG2 cells - 40 hour (AID 1224879); also: nearly all actives have a fitted effect of over 40% in size; also: potency is read from the fitted curve at half-maximal effect
Procedure, shortened: as §5

[12] = qHTS assay to identify small molecule agonists of the hypoxia (HIF-1) signaling pathway (AID 1224846; active = well fitted activation curve with a large enough effect in the signal ratio in the repeat runs, not every such curve was filed as active; the % refers to the signal ratio)
Procedure, shortened: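 Reporter induction in HRE-bla ME-180 cells is taken as agonism: cells sit 5 hrs after plating, receive compounds or DMSO only, incubate 17 hrs at 37C under 5% CO2, and are loaded with CCF4-AM for beta-lactamase FRET measurement.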

[13] = qHTS RealTime-Glo MT Cell Viability Assay in HepG2 cells - 24 hour (AID 1224867); also: nearly all actives have a fitted effect of over 50% in size
Procedure, shortened: as §6

[14] = qHTS RealTime-Glo MT Cell Viability Assay in HepG2 cells - 40 hour (AID 1224870); also: nearly all actives have a fitted effect of over 50% in size
Procedure, shortened: as §3

[15] = qHTS RealTime-Glo MT Cell Viability Assay in HEK293 cells - 16 hour (AID 1224872); also: nearly all actives have a fitted effect of over 50% in size; also: potency is read from the fitted curve at half-maximal effect
Procedure, shortened: as §1

[16] = A CellTox Green Cytotoxicity Assay to monitor cytotoxicity in HEK293 cells - 24 hour (AID 1224875); also: nearly all actives have a fitted effect of over 45% in size; also: potency is read from the fitted curve at half-maximal effect
Procedure, shortened: as §2

[17] = qHTS RealTime-Glo MT Cell Viability Assay in HEK293 cells - 0 hour (AID 1224880); also: nearly all actives have a fitted effect of over 45% in size; also: potency is read from the fitted curve at half-maximal effect
Procedure, shortened: as §4

[18] = qHTS assay to identify small molecule antagonists of the estrogen related receptor (ERR) signaling pathway from Tox21 library (AID 1224848); also: nearly all actives have a fitted effect of over 50% in size; also: potency is read from the fitted curve at half-maximal effect
Procedure, shortened: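 Compounds dissolved in DMSO are pin-transferred onto ERR reporter cells (2,000 per well) that have settled for 6 h at 37 C. Plates then incubate 18 h at 37 C before ONE-Glo luciferase reagent and a luminescence read 30 min later.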

[19] = qHTS assay to identify small molecule agonists of the estrogen related receptor (ERR) signaling pathway from Tox21 library (AID 1224849; calls by dose curve; also: nearly all actives have a fitted effect of over 15% in size); conditions: ERR reporter cell line, ONE-Glo luciferase, 18 h
Procedure, shortened: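 Tox21 compounds tested for ERR agonism in an NTP reporter cell line: 18 h treatment at 37 C, then ONE-Glo luminescence.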
% is scaled to controls: 0 for no effect and ±100 for the full control effect.

C=CC(=O)OCCOC(=O)C=C
active: Potency [1] 24.5 µM | Potency [3] 43.6 µM | Potency [5] 43.6 µM | Potency [7] 49 µM
inactive: Potency [2] | Potency [4] | Potency [6] | Potency [8] | Potency [9] | Potency [10] | Potency [11]

CCCCCCCCCCCCOC(=O)c1ccc(O)cc1
active: Potency [15] 44 µM
inactive: Potency [1] | Potency [12] | Potency [13] | Potency [4] | Potency [14] | Potency [5] | Potency [16] | Potency [8] | Potency [9] | Potency [10] | Potency [11]

O=S(=O)(O)c1ccc(N=Nc2c(O)ccc3ccccc23)cc1
inactive: Potency [12] | Potency [4] | Potency [15] | Potency [16] | Potency [8] | Potency [10] | Potency [11] | Potency [17]
active: Potency [1] 12.3 µM

O=c1oc2cc(O)ccc2c2oc3cc(O)ccc3c12
active: Potency [15] 21 µM
inactive: Potency [1] | Potency [2] | Potency [18] | Potency [13] | Potency [4] | Potency [14] | Potency [5] | Potency [6] | Potency [16] | Potency [8] | Potency [9] | Potency [10] | Potency [17]

C=C(CC)C(=O)c1ccc(OCC(=O)O)c(Cl)c1Cl
active: Potency [1] 19.4 µM and 21.3 µM | Potency [18] 68.1 µM
inactive: activity change, positive = activation ([19]; at 42.5 µM (top of the series)) -17.8% | activity change, positive = activation ([19]; at 92.4 µM (top of the series)) -55% | Potency [13] | Potency [3] | Potency [4] | Potency [14] | Potency [5] | Potency [15] | Potency [6] | max response [7] -6.17% and 15.5% | Potency [16] | Potency [9] | Potency [10] | Potency [11]

CC(=O)[C@H]1CC[C@H]2[C@@H]3CCC4=CC(=O)CC[C@]4(C)[C@H]3CC[C@]12C
active: Potency [2] 100 µM and 101 µM | Potency [18] 13.6 µM and 15.4 µM | Potency [3] 13.7 µM and 17.4 µM | Potency [5] 24.4 µM and 34.7 µM | Potency [15] 15.4 µM and 19.5 µM | Potency [7] 13.7 µM and 17.4 µM | Potency [11] 54.6 µM and 43.6 µM | Potency [17] 15.4 µM and 19.5 µM
inactive: Potency [1] | activity change, positive = activation ([19]; at 92.4 µM (top of the series)) -73.5% and -66.4% | Potency [4] | Potency [14] | Potency [8] | Potency [9] | Potency [10]

O=C(c1ccc(O)c(O)c1)c1ccc(O)cc1O
active: Potency [18] 54.4 µM | Potency [3] 27.5 µM | Potency [7] 24.5 µM
inactive: Potency [1] | Potency [2] | activity change, positive = activation ([19]; at 92.4 µM (top of the series)) -38% | Potency [13] | Potency [4] | Potency [14] | Potency [15] | Potency [6] | Potency [9]

Cc1cc(C(C#N)c2ccc(Cl)cc2)c(Cl)cc1NC(=O)c1cc(I)cc(I)c1O (stereo not given)
active: Potency [18] 26.6 µM
inactive: Potency [1] | activity change, positive = activation ([19]; at 42.5 µM (top of the series)) -52.3% | Potency [13] | Potency [3] | Potency [4] | Potency [5] | Potency [15] | Potency [16] | Potency [9] | Potency [10] | Potency [11] | Potency [17]

O=C1OC2(c3ccc(O)cc3Oc3cc(O)ccc32)c2ccc(N=C=S)cc21
active: Potency [4] 22.3 µM | Potency [16] 17.7 µM | Potency [8] 15.8 µM | Potency [10] 15.8 µM | Potency [11] 15.8 µM | Potency [17] 44.4 µM
inactive: Potency [1] | Potency [2] | Potency [18] | activity change, positive = activation ([19]; at 92.4 µM (top of the series)) 3.25% | Potency [14]

CCOC(=O)Cn1cccc1-c1nc(-c2ccc(OC)cc2)c(-c2ccc(OC)cc2)s1
inactive: Potency [1] | Potency [2] | Potency [3] | Potency [4] | Potency [5] | Potency [15] | max response [7] -5.42% | Potency [16] | Potency [8] | Potency [10] | Potency [11] | Potency [17]

Cc1c2ccccc2c(C)c2c1ccc1ccccc12
inactive: Potency [1] | Potency [2] | activity change, positive = activation ([19]; at 92.4 µM (top of the series)) -83.3% and -76.1% | Potency [13] | Potency [4] | Potency [14] | Potency [6] | Potency [8] | Potency [9] | Potency [10] | Potency [11] | Potency [17]
active: Potency [18] 30.3 µM and 61.1 µM | Potency [3] 43.2 µM and 24.5 µM | Potency [7] 43.2 µM and 34.7 µM | Potency [16] 49 µM

C#C[C@]1(OC(C)=O)CC[C@H]2[C@@H]3CCC4=C[C@@H](OC(C)=O)CC[C@@H]4[C@H]3CC[C@@]21C
inactive: Potency [1] | Potency [12] | activity change, positive = activation ([19]; at 42.5 µM (top of the series)) -53.5% | Potency [13] | Potency [4] | Potency [8] | Potency [9] | Potency [10] | Potency [17]
active: Potency [18] 23.7 µM | Potency [3] 21.3 µM | Potency [7] 21.3 µM

O=C(Nc1ccc2c(O)c(N=Nc3ccc(N=Nc4ccc(S(=O)(=O)O)cc4)cc3)c(S(=O)(=O)O)cc2c1)c1ccccc1
active: Potency [2] 50.5 µM
inactive: Potency [1] | activity change, positive = activation ([19]; at 92.4 µM (top of the series)) -30% | Potency [3] | Potency [4] | Potency [5] | Potency [15] | max response [7] -19.7% | Potency [8] | Potency [10] | Potency [11]

CC(CCc1ccccc1)NCC(O)c1ccc(O)c(C(N)=O)c1 (stereo not given)
inactive: Potency [1] | Potency [2] | Potency [13] | Potency [3] | Potency [4] | Potency [14] | Potency [5] | Potency [15] | Potency [6] | max response [7] 0.74% | Potency [8] | Potency [9] | Potency [10] | Potency [11] | Potency [17]

Nc1ccc(Oc2ccc(Cl)cc2)cc1
active: Potency [3] 21.4 µM | Potency [15] 21.4 µM | Potency [7] 21.4 µM
inactive: Potency [1] | Potency [12] | activity change, positive = activation ([19]; at 92.4 µM (top of the series)) -19.3% | Potency [13] | Potency [4] | Potency [14] | Potency [5] | Potency [6] | Potency [16] | Potency [8] | Potency [9] | Potency [10] | Potency [11] | Potency [17]

CC(C)=CCC1=C(O)c2ccccc2C(=O)C1=O
inactive: Potency [1] | Potency [12] | activity change, positive = activation ([19]; at 92.4 µM (top of the series)) -51.5% | Potency [4] | Potency [14] | Potency [5] | Potency [6] | Potency [16] | Potency [8] | Potency [9] | Potency [10] | Potency [17]
active: Potency [18] 1.92 µM | Potency [7] 24.4 µM
